Reference: PubChem BioAssay AID1159614 (National Center for Advancing Translational Sciences (NCATS), 2016)
The whole screen tested about 45,000 compounds, of which about 65 (0.1%) were called active. Calls follow the shape of the dose curve; as a rule, active = well fitted activation curve with a large enough effect; inconclusive = small, poorly fitted or top-dose-only effect; inactive = no such curve, though single readings can be large or run the other way. Shown is part of a subset that was picked to be rich in actives.

These compounds were tested against Galactocerebrosidase (Homo sapiens) (UniProt P54803) (assay: A Novel Cell-Based Assay to Identify Small Molecules for B -Galactocerebrosidase). Details: 145M-Twi-hGALC-G270D cells (Twitcher mouse brain line with human GALC G270D), HMU-beta-Gal fluorescence, 48 h; series mostly up to 57.5 µM; activation: at the top concentration.
Text: Lysosomal storage diseases (LSDs) are caused by genetic mutations in genes encoding proteins important for normal lysosomal function. Globoid cell leukodystrophy (GLD), mostly known as Krabbe disease, is a prototype of the neurological LSDs caused by deficiency of beta-galactocerebrosidase (GALC). In brain specimens of GLD patients, psychosine levels are substantially elevated. At elevated concentrations, psychosine becomes cytotoxic to neuronal cells, particularly to oligodendrocytes (OLG), neural cells responsible for myelin formation. Therefore, the biochemical disturbances in GLD are manifested by different degrees of brain demyelination resulting in a broad spectrum of neurological manifestations. Most of the FDA-approved therapies are based on enzyme replacement therapeutic (ERT) agents, which treat non-neurological symptoms of Gaucher disease, Fabry disease, few mucopolysaccharidoses and Pompe disease. Unfortunately, in GLD, a primarily neurological LSD, ERT agents, as large molecular weight molecules unable to cross the blood-brain barrier, which makes this an inefficacious therapeutic approach. In GLD, increasing the residual GALC activity just above the critical threshold (~10% of wild type enzymatic activity), the cytotoxic levels of psychosine will be reduced, avoiding the OLGs apoptosis and the subsequent demyelination process. This will translate in disease stabilization and amelioration of GLD patient symptoms.
A cell-based assay in 1,536-well plate format was developed to implement a quantitative high-throughput screening (qHTS) assay using GLD-disease relevant cells to identify small molecules that produce enhancements of the residual enzymatic activity levels of mutants GALC found and prevalent in GLD patients. Compounds that are active may therefore have some therapeutic application for GLD. After the treatment of live cells for a determined period, using a fluorescent GALC specific substrate, the mutant residual GALC activity is measured. This cell-based qTHS assay was used to screen part of the MLPCN library for small molecule able to increase the mutant GALC enzymatic activity. In this assay, increased fluorescent signal corresponds to enhanced levels of mutant GALC residual enzymatic activity. Activation is the desired outcome for this assay.
NIH Chemical Genomics Center [NCGC]
NIH Molecular Libraries Probe Centers Network [MLPCN]
Assay Submitter (PI): Gustavo Maegawa MD,PhD, University of Florida, Gainesville, FL
2)#Two cell lines were established for the assay: 145M-Twi-hGALC-G270D (brain-derived Twitcher cell line stably expressing human GALC-G270D) and 145M-Twi-hGALC-WT (same 145M-Twi stably expressing human GALC wild type). The Twitcher is the murine C57B/6 model for GLD with naturally occurring homozygous nonsense GALC mutation. The 145M-Twi cell line was established at Maegawa lab (Ribbens J et al 2014).
a.#Media: DMEM/F12 (1:1) with 10% fetal bovine-serum (FBS) with penicillin/streptomycin (PS-1X - 100 I.U./mL of penicillin+100 ug/mL of streptomycin).
b.#The 6-Hexadecanoylamino-4-methylumbelliferyl-b-D-galactoside (HMU-B-gal) substrate was prepared as per Wiederschain et al 1992. Using 20-mL borosilicate tubes, 2.20 mg of HMU-b-Gal was added in each tube to prepare substrate-film with a final air-nitrogen stream evaporation to remove all diluent solvents.
c.#The HMUb-Gal substrate buffer consists of 0.2 M Na2HPO4 (sodium phosphate dibasic)/ 0.1 M Citric Acid with the pH adjusted to 5.2 using HCl. Sodium Azide at 0.02% and Sodium Taurocholate (NaTC) at 1 mg/mL were added to this substrate buffer.
d.#The HMU-b-Gal stopping buffer consist of 0.5 M NaHCO3 (sodium bicarbonate) /0.5 M Na2CO3 (sodium carbonate). […] Triton X-100 at 0.25% was added.
4)#Preparation of HMU-b-Gal substrate tubes
Adding 18.6 mL of the HMUb-Gal substrate buffer to each 20-mL tube (2.20 mg of HMU-b-Gal) will reach a concentration of 0.2 mM. Vortex well the tube until the solution is fully homogenized (clear cloudy solution). […]
Also: 0% is about no effect; nearly all actives have a fitted effect of over 65% in size.

Chain of Galactocerebrosidase (Homo sapiens) (P54803 whole entry G286D): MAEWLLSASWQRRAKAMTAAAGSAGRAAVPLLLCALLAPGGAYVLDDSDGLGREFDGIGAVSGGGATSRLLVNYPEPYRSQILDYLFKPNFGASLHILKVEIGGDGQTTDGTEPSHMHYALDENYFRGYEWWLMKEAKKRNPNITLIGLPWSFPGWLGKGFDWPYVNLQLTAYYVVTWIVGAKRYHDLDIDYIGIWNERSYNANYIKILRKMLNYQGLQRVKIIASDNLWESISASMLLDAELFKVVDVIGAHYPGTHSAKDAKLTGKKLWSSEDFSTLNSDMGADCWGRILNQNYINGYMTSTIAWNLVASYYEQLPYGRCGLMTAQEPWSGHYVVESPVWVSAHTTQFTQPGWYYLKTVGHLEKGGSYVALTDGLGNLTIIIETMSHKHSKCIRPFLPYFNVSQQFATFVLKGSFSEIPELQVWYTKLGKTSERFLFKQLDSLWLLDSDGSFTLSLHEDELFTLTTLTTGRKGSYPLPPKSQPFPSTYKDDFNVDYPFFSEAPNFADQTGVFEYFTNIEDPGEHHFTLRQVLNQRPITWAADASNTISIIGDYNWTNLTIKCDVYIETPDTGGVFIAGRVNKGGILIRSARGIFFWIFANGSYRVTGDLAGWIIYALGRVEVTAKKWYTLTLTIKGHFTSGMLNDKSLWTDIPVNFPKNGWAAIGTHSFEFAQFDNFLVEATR

activation, inactive:
O=C(NCc1ccccc1)c1cccc(NC(=O)N2CCSc3ncccc32)c1 -9.3%, COc1cccc(-c2cc(C(=O)Nc3ccc(C)cc3)[nH]n2)c1 -17.3%, CCOc1ccc(OCC)c(NC(=O)c2cc(C)nc3c2c(C)nn3-c2cccc(Cl)c2C)c1 -12.6%, O=C(Nc1ccccc1Cl)N1CCC(CN2CCCC2)CC1 -6.85%, Cc1ccc(Cn2c(CCCNC(=O)C3CCCCC3)nc3ccccc32)cc1 -11.3%, Cc1ccc(C)c(Oc2c(C(F)(F)F)oc3c(CN4CCN(C)CC4)c(O)ccc3c2=O)c1 -12.2%, COc1ccc2cc(CNc3ccc(OC)c(OC)c3)c(=O)n(CC(=O)Nc3ccccc3F)c2c1 -18.6%, Cc1cccc(NC(=O)c2nnn(CC(=O)Nc3ccc(C(C)C)cc3)c2N)c1C -16.1%, CCOC(=O)c1c(C)n(S(=O)(=O)c2ccc(C)cc2C)c2ccc(NS(=O)(=O)c3ccc(C)cc3C)cc12 -2.18%, O=C(NC1CC(=O)N(c2ccc(F)cc2)C1)c1ccc(S(=O)(=O)N2CCCC2)cc1 (centres undefined) -10.8%, Cc1ccc(S(=O)(=O)NC2(C(F)(F)F)NC(=O)N(CCc3ccccc3)C2=O)cc1 (centres undefined) -13.9%, COc1ccc(CCNC(=O)Cn2c(=O)n(-c3ccccc3)c(=O)c3c(C)c(C)sc32)cc1OC -4.98%, COc1ccc(-c2c(C)c3ccc(O)c(CN4CCN(C)CC4)c3oc2=O)cc1OC -9.31%, CN(Cc1ccccc1)c1ccc(-c2nc(-c3ccccc3)no2)cc1[N+](=O)[O-] -39.7%, COc1ccc(CCNC(=O)c2cc3cccc4c3n2CC(C)S4)c(OC)c1OC (centres undefined) -2.07%, CCNC(=O)c1cc2n(n1)CCCN(Cc1ccc(C)cc1)C2=O 2.77%, COc1cccc(Cn2c(CNS(=O)(=O)c3ccc(Cl)s3)nc3cccnc32)c1 7.72%, O=c1[nH]c2cc(Br)ccc2n2cccc12 -12.7%, CCCc1nn2c(=O)cc(COC(=O)c3ccc(NC(=O)C(C)Oc4ccccc4)cc3)nc2s1 (centres undefined) -6.74%, Cc1cccc(Cn2c(SCc3ccc(C(=O)N4CCC(C)CC4)cc3)nc3ccncc32)c1 1.12%, O=C(NCc1ccccc1Cl)C1CCN(c2ncnc3c2nc2n3CCCCC2)CC1 -0.25%, O=C(NC1CC(=O)N(c2ccccc2)C1)c1ccco1 (centres undefined) -16.5%, Cc1ccccc1OCC(=O)Nc1c(C(=O)Nc2ccccc2F)oc2ccccc12 -15.2%, CCOC(=O)c1ccc(NC(=O)CCn2cnnn2)cc1 -12.4%, Cc1ccc(C)c(CN2C(=O)c3ccccc3S(=O)c3ccc(C(=O)N4CCOCC4)cc32)c1 (centres undefined) 4.19%, CCCCN1C(=O)c2[nH]nc(-c3ccccc3O)c2C1c1cccc(OCc2ccccc2)c1 (centres undefined) -9.56%, CCOC(=O)c1c(-c2ccc(OC)cc2)oc2ccc(OCc3ccc(C(=O)OC)cc3)cc12 -11.1%, CCCn1c2ccccc2c2cnn(CC(=O)N(C)c3ccccc3CC)c(=O)c21 0.489%, Cc1cccn2c(=O)c(C(=O)NC(C)c3ccccc3)cnc12 (centres undefined) -3.71%, COc1ccc(-c2cn3nc(N4CCCC(C(=O)NCCCOC(C)C)C4)sc3n2)cc1 (centres undefined) -13.8%, COc1cccc2c1cc1c(=O)n(CC(=O)N3CCN(c4cccc(Cl)c4)CC3)nc(C)n12 -10.9%, O=C(CSc1oc(-c2ccco2)nc1S(=O)(=O)c1ccccc1)c1ccc(Cl)cc1 -25.8%, Cc1cc(C)c(-c2n[nH]c3c2C(c2ccccc2F)N(CCO)C3=O)c(O)c1 (centres undefined) -9.56%, Cc1nc(N2CCOCC2)c2c(C(=O)NCc3cccc(Cl)c3)c(C)oc2n1 -10.9%, Cc1ccc2nc(COc3cccc(NC(=O)c4ccccc4Cl)c3)cc(=O)n2c1 -12.6%, CCN(C(=O)c1sc2cc(OC)ccc2c1Cl)c1ccccc1 -1.23%, Cc1ccc(-c2nc3ccccn3c2Nc2c(C)cccc2C)o1 -10.6%, Cc1ccc(-n2ncc3c(=O)n(Cc4cccc(C(F)(F)F)c4)cnc32)cc1C -13.3%, Fc1ccccc1Oc1ncnc2c1oc1ccccc12 -10.2%, Cc1ccc(N(CC(=O)NCC(C)c2ccccc2)S(=O)(=O)N(C)C)cc1 (centres undefined) 2.28%, Cc1cc(C)c(NC(=O)CSc2nc3nccnc3c(=O)n2CCc2c[nH]c3ccccc23)c(C)c1 -6.62%, Cc1ccc(C)c(NC(=O)C2CCCN(S(=O)(=O)c3cn(C)cn3)C2)c1 (centres undefined) 2.62%, COc1ccc(CNC(=O)c2ccc(NC(=O)N3CC4CCCN4c4ccccc43)cc2)cc1 (centres undefined) -12.2%, COc1ccccc1CN1CCC(CNC(=O)c2cnn(-c3cccc(Cl)c3)c2C2CCN(C(=O)OC(C)(C)C)CC2)CC1 -20.3%, COc1cccc(C2C(C(=O)Nc3ccc(C)cc3C)=C(C)Nc3c(C(=O)Nc4ccccc4)cnn32)c1 (centres undefined) -4.64%, COc1cc(CN(CC2CCCO2)C(=O)c2ccccc2F)cc(OC)c1OC (centres undefined) -1.53%, Cc1nn(C)c2c1c(C(F)(F)F)cc(=O)n2C(C)C(=O)NCc1ccc(Cl)cc1 (centres undefined) -22.1%, Brc1ccc2c(c1)NC(c1cccnc1)=NC(c1ccccc1)=N2 -18%, CC(C)(C)OC(=O)N1CCC(c2c(C(=O)Nc3ccc4c(c3)OCO4)cnn2-c2ccccc2)CC1 -3.46%
